For assay [1], the target named is T1, CDK9/cyclin T1 (Homo sapiens) (UniProt O60563+P50750). The conditions noted are these: at 1 µM.
For assay [2], the target named is T1, CDK9/cyclin T1 (Homo sapiens). To be noted: at 10 µM.
Assay [3] concerns the target T2, Serine/threonine-protein kinase Chk1 (Homo sapiens) (UniProt O14757).
T2 sequence (whole entry): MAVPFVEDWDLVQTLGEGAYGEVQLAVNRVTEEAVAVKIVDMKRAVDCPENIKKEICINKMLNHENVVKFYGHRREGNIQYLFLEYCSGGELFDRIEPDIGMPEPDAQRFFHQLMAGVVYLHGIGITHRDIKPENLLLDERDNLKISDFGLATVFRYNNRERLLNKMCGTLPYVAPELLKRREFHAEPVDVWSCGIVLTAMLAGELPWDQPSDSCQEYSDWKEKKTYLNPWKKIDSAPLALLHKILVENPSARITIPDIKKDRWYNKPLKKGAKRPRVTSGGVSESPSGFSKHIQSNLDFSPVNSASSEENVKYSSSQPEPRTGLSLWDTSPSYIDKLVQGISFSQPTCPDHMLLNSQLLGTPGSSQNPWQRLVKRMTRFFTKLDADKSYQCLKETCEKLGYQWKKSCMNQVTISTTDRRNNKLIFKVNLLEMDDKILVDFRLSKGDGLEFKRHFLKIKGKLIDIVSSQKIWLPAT
The conditions noted are these: at 1 µM.

In assay [4] the target is Serine/threonine-protein kinase Chk2 (Homo sapiens) (UniProt O96017). To be noted: at 1 µM.
For assay [5] the target is unchanged. To be noted: at 10 µM.
For assay [6], the target named is Casein kinase I isoform gamma-1 (Homo sapiens) (UniProt Q9HCP0). To be noted: at 1 µM.
For assay [7] the target is unchanged. The conditions noted are these: at 10 µM.
Assay [8] addresses Casein kinase I isoform delta (Homo sapiens) (UniProt P48730). The conditions noted are these: at 1 µM.
Assay [9] has the same target. The conditions noted are these: at 10 µM.
The target in assay [10] is T3, Casein kinase II (Homo sapiens) (UniProt P67870+P68400+P19784). To be noted: at 1 µM.
Assay [11] concerns the target Dual specificity protein kinase CLK2 (Homo sapiens) (UniProt P49760). The conditions noted are these: at 1 µM.
Assay [12] has the same target. To be noted: at 10 µM.
The target of assay [13] is Dual specificity protein kinase CLK3 (Homo sapiens) (UniProt P49761). To be noted: at 1 µM.
The target is the same in assay [14]. The conditions noted are these: at 10 µM.
Assay [15] deals with Tyrosine-protein kinase CSK (Homo sapiens) (UniProt P41240). To be noted: at 1 µM.
Assay [16] has the same target. The conditions noted are these: at 10 µM.
Assay [17] addresses T2, Serine/threonine-protein kinase Chk1 (Homo sapiens). The conditions noted are these: at 10 µM.
For assay [18], the target named is T3, Casein kinase II (Homo sapiens). To be noted: at 10 µM.
The target in assay [19] is Casein kinase II subunit alpha' (Homo sapiens) (UniProt P19784). The conditions noted are these: at 1 µM.
Assay [20] shares this target. The conditions noted are these: at 10 µM.

Tyrosine-protein kinase CSK (Homo sapiens), sequence (P41240 2-450 limits assumed): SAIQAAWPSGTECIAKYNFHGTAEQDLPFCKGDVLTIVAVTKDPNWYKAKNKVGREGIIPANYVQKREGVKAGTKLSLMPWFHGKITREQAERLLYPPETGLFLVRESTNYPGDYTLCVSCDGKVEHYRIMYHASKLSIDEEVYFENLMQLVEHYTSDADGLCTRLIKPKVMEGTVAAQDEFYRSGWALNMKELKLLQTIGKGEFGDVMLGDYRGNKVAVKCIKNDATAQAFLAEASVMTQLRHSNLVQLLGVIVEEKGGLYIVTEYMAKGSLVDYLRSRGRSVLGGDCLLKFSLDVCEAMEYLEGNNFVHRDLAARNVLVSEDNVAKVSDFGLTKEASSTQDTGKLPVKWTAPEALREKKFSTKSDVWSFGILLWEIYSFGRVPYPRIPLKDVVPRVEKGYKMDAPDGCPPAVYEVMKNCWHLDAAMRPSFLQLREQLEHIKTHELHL
Serine/threonine-protein kinase Chk2 (Homo sapiens), sequence (O96017 whole entry): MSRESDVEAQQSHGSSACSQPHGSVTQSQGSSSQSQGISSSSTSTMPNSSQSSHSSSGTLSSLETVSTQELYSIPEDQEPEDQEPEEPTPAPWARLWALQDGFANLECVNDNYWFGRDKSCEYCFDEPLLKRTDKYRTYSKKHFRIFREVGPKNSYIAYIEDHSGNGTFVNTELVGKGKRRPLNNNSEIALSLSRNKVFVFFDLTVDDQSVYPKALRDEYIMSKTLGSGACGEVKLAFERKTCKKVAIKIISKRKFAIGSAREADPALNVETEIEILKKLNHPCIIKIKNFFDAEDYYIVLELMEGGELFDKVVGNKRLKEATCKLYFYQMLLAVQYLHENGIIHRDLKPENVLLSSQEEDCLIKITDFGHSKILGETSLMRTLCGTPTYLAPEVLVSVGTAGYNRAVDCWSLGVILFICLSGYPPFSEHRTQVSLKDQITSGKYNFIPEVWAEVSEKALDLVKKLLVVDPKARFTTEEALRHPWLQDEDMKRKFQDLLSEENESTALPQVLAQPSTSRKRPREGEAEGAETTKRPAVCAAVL
Dual specificity protein kinase CLK2 (Homo sapiens), sequence (P49760 whole entry, looked up): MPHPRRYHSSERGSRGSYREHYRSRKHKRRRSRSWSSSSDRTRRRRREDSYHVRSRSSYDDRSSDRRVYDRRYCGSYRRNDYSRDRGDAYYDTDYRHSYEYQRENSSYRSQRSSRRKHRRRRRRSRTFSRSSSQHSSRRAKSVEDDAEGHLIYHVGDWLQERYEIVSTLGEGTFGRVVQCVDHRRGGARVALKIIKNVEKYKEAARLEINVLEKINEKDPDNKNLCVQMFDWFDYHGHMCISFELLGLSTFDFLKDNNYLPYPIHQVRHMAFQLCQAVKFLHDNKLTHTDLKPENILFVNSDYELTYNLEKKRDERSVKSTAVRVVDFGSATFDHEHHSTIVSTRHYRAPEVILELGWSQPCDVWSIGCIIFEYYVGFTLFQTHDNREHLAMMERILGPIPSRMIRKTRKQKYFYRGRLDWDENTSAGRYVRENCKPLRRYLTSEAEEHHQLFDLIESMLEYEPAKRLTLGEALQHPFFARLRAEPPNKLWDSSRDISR
Casein kinase II subunit alpha' (Homo sapiens), sequence (P19784 whole entry, looked up): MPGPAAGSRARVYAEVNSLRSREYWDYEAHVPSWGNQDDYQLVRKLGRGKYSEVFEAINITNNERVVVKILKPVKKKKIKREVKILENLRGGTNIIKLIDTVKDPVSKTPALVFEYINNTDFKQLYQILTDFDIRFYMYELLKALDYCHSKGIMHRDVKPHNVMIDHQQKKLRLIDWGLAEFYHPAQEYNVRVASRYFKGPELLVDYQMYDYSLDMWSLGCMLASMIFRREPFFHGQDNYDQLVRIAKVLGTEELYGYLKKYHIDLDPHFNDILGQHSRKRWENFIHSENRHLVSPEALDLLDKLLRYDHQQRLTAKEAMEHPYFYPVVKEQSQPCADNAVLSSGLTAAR
T3 sequence (P19784 whole entry, looked up): as above
T3 sequence (P67870 whole entry, looked up): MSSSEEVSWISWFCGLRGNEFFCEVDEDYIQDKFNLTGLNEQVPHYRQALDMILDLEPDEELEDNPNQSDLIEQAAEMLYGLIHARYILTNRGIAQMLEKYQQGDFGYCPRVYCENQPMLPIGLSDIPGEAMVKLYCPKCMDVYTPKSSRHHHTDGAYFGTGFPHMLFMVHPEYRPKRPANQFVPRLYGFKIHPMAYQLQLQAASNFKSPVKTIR
T3 sequence (P68400 whole entry, looked up): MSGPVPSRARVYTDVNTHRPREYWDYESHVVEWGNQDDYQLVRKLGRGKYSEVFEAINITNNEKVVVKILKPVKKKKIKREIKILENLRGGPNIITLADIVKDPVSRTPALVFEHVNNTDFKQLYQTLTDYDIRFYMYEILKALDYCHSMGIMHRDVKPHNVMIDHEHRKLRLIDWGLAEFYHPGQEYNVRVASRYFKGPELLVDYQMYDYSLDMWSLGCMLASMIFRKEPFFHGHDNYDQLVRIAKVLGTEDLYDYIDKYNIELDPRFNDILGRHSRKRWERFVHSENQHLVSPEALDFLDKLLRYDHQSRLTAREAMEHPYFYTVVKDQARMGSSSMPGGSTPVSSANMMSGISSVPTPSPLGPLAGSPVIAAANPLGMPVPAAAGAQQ
Casein kinase I isoform delta (Homo sapiens), sequence (P48730 whole entry, looked up, canonical isoform): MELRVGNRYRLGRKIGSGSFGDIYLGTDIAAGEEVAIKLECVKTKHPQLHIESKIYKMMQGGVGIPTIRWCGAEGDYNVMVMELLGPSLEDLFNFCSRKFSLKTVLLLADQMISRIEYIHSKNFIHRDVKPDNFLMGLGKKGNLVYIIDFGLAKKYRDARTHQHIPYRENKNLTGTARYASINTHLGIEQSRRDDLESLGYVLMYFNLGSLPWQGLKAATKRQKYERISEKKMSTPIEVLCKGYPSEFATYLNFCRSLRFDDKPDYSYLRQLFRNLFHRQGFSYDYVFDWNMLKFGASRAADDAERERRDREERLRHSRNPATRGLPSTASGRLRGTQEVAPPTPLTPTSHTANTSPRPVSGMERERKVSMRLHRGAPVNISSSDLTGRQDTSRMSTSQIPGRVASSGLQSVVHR
Dual specificity protein kinase CLK3 (Homo sapiens), sequence (P49761 whole entry, looked up): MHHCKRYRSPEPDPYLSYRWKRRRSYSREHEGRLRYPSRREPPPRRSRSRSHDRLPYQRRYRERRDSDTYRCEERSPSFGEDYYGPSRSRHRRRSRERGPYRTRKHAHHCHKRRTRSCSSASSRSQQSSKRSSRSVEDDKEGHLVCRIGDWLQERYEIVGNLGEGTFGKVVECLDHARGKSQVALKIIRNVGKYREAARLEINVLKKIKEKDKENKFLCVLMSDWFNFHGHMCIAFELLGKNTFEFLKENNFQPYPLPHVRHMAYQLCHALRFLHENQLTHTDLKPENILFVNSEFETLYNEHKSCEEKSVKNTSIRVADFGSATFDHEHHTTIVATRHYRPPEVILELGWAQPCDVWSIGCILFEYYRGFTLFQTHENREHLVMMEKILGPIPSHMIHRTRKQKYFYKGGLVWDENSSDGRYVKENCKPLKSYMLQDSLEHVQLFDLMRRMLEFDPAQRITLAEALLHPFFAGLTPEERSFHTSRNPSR
Casein kinase I isoform gamma-1 (Homo sapiens), sequence (Q9HCP0 whole entry, looked up, canonical isoform): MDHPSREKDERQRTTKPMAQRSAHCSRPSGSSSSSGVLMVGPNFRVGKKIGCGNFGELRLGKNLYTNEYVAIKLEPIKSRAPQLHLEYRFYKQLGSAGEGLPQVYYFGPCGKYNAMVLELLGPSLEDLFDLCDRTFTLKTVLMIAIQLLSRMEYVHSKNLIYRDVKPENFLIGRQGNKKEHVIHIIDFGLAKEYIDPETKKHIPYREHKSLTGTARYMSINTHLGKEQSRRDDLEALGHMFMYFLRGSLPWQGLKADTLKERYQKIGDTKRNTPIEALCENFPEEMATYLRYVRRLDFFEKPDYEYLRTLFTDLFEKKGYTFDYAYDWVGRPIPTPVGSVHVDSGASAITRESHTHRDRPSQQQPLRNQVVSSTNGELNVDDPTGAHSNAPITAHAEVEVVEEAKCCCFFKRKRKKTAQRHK

For `O=C(Nc1nc2ccccc2n1CCN1CCOCC1)c1cccc([N+](=O)[O-])c1`, the residual activity in assay [1] was found to be 41%; in assay [2] it was 58%; in assay [3], 85%; in [4], 79%; in [5] it was 67%; in assay [6], 58%. The residual activity in assay [7] stood at 67%; in assay [8], 64%; in [9], 62%; in [10] it was 86%; in [11], 26%; in [12] it was 24%. Moreover, the residual activity in [13] was determined as 55%; in assay [14], 56%; in [15], 103%; in assay [16], 105%.

Take `CCCC(=O)Oc1ccc2[nH]c(C(=O)c3cc4ccccc4[nH]3)cc2c1`: the residual activity was 108% in [1]; 88% in assay [2]; 79% in assay [3]; 89% in [17]; 93% in [4]; 97% in assay [5]. The residual activity in assay [6] was determined as 90%; in assay [7] it was 92%; in assay [8], 87%; in assay [9] it was 101%; in [10] it was 86%; in assay [18], 106%. Besides, the residual activity is 132% in assay [19]; 98% in assay [20]; 122% in assay [11]; 101% in assay [12]; 81% in assay [13]; 101% in assay [15]. For the same compound, the residual activity in assay [16] worked out at 100%.

Take `O=C(c1ccccc1)c1ccc(N2CCOCC2)cc1O`: the residual activity in assay [1] was 89%; in [2], 47%; in assay [3], 86%; in assay [17] it was 90%; in assay [4] it was 86%; in [6], 86%. Also, the residual activity in assay [7] was determined as 100%; in [8], 88%; in [9] it was 92%; in assay [10] it was 88%; in assay [18], 113%; in assay [19] it was 122%. Further, the results for the residual activity in assay [13] and in [16] were 89% and 84%, respectively.

In the case of `CCCCc1c(-c2ccc(O)cc2)[nH]c2nccnc12`, the residual activity in [1] is 7%; in [2], 7%; in [3], 91%; in assay [17] it was 100%; in assay [4], 31%; in [5] it was 10%. Further, the residual activity was determined as 75% in assay [6]; 61% in [7]; 81% in [8]; 52% in assay [9]; 99% in assay [10]; 92% in assay [18]. Besides, the residual activity in [20] worked out at 87%; in [11], 64%; in [12], 47%; in [13], 83%; in assay [14] it was 52%.

As for `Nc1ncnc2c1cnn2-c1ccccc1`, the residual activity is 102% in assay [1]; 73% in assay [2]; 91% in [3]; 83% in [17]; 92% in [4]; 98% in [6]. Moreover, the residual activity in assay [7] came out at 99%; in assay [8] it was 85%; in assay [9], 36%; in assay [10] it was 87%; in [18], 36%; in assay [20] it was 58%. In addition, the residual activity in assay [13] came out at 87%; in assay [14], 99%.

As for `N#C/C(=C1/Nc2ccccc2S1)c1ccnc(NCCc2cccnc2)n1`, the residual activity in assay [1] is 8%; in assay [2], 3%; in [3] it was 97%; in assay [17] it was 84%; in assay [4], 80%; in assay [5] it was 48%. In addition, the residual activity amounted to 77% in assay [6]; 29% in [7]; 52% in [8]; 8% in [9]; 58% in assay [10]; 15% in [18]. Besides, the residual activity in [19] turned out to be 41%; in assay [20], 15%; in assay [11] it was 29%; in [12], 13%; in [13], 39%; in [14], 6%.

On to `O=c1cc(N2CCNCC2)oc2c(-c3ccccc3)cccc12`, for which the residual activity in assay [1] amounted to 79%; in assay [2], 42%; in [3] it was 83%; in assay [17], 85%; in [4], 90%; in assay [5], 91%. Also, the residual activity was determined as 97% in assay [6]; 97% in assay [7]; 88% in assay [8]; 85% in [9]; 79% in assay [10]; 52% in assay [18]. The residual activity worked out at 90% in assay [20]; 90% in [11]; 93% in [12]; 81% in assay [13]; 100% in [14].

`Cc1cc(C)c(/C=C2\C(=O)Nc3ccccc32)[nH]1`: the residual activity in [1] is 100%; in assay [2], 78%; in [3], 72%; in assay [17] it was 38%; in assay [4] it was 18%; in [5], 3%. Moreover, the residual activity in assay [8] came to 13%; in assay [9] it was 2%; in assay [11] it was 49%; in assay [12], 37%; in assay [13] it was 80%; in assay [14], 11%.

For the compound `Nc1ncnc2c1c(-c1ccc(Oc3ccccc3)cc1)cn2C1CCCC1`, the residual activity worked out at 99% in assay [1]; 96% in assay [2]; 83% in assay [3]; 113% in assay [17]; 79% in assay [4]; 24% in [5]. The residual activity was 88% in assay [6]; 73% in assay [7]; 56% in assay [8]; 8% in assay [9]; 79% in assay [10]; 105% in [18]. Moreover, the residual activity worked out at 118% in assay [19]; 86% in assay [20]; 112% in assay [11]; 88% in assay [12]; 82% in [13]; 6% in [14]. Besides, the residual activity in assay [15] was 0%; in assay [16], -1%.

Consider `Nc1ncnc2[nH]nc(Nc3ccc(F)cc3)c12`, for which the residual activity turned out to be 80% in [1]; 36% in assay [2]; 60% in [17]; 73% in assay [4]; 59% in assay [5]; 66% in assay [7]. The residual activity came to 42% in [8]; 7% in [9]; 104% in [10]; 104% in [19]; 73% in assay [20]; 109% in assay [11]. Further, the residual activity in [12] turned out to be 68%; in assay [15], 90%; in assay [16], 65%.

For `O=C(O)/C=C/c1cc(Br)c(Br)c(Br)c1Br`, the residual activity in [1] was 69%; in assay [2] it was 13%; in [3] it was 107%; in assay [17] it was 97%; in assay [4], 59%; in assay [5], 33%. The residual activity in assay [6] is 103%; in [7], 76%; in [8], 56%; in assay [9], 12%; in [10] it was 12%; in [18] it was -8%. Besides, the residual activity in [19] was determined as 33%; in assay [20], 5%; in [11], 102%; in assay [12], 49%; in assay [13] it was 79%; in assay [14], 52%.

For the compound `COc1ccc2c(c1)c(C1=C(c3c[nH]c4ccccc34)C(=O)NC1=O)cn2CCCN(C)C`, the residual activity in assay [1] turned out to be 29%; in assay [2] it was 4%; in assay [3], 67%; in assay [17], 41%; in assay [4] it was 34%; in [5] it was 9%. Further, the residual activity stood at 96% in assay [7]; 79% in [8]; 76% in assay [9]; 111% in [18]; 14% in assay [11]; 2% in assay [12]. In addition, the figures for the residual activity in [13] and in assay [14] were 59% and 45%, respectively.

For the compound `CCN(CC)CCNC(=O)c1c(C)[nH]c(/C=C2\C(=O)Nc3ccc(Cl)cc32)c1C`, the residual activity is 48% in assay [1]; 13% in [2]; 24% in [3]; 3% in assay [17]; 6% in [4]; 1% in [5]. Also, the residual activity in [6] is 64%; in [7], 14%; in [8] it was 23%; in assay [9] it was 5%; in [20] it was 47%; in [11], 9%. Besides, the values for the residual activity in [12], in assay [13] and in assay [14] were 1%, 77% and 4%, respectively.

With `O=C1Cc2c([nH]c3ccc([N+](=O)[O-])cc23)-c2ccccc2N1`, the residual activity in [1] was determined as 1%; in [2] it was 2%; in assay [3] it was 39%; in assay [4], 3%; in assay [5] it was 1%; in assay [14], 82%.

Take `Nc1nc(Nc2ccc(S(N)(=O)=O)cc2)nn1C(=O)c1c(F)cccc1F`: the residual activity in assay [1] amounted to 0%; in assay [2], 0%; in assay [3], 82%; in assay [17] it was 31%; in assay [4], 52%; in assay [5], 11%. Moreover, the residual activity in assay [8] came to 100%; in assay [10] it was 111%; in [18], 97%; in assay [19], 104%; in assay [20], 99%; in assay [11], 40%. The residual activity was found to be 9% in assay [12]; 20% in [13]; 0% in assay [14]; 99% in assay [15]; 100% in [16].

These data come from ChEMBL document CHEMBL2218924, “A broad activity screen in support of a chemogenomic map for kinase signalling research and drug discovery” (Biochem J, 2013).
